Source: PubChem BioAssay (National Center for Advancing Translational Sciences (NCATS))
Pf Dd2 growth – inhibitors of Plasmodium falciparum Dd2 growth; P. falciparum Dd2 growth, SYBR Green, 72 h; hit rate 4.3% among 120,000; Potency, µM (series often up to 28.9 µM), for the others: top-dose activity, negative = inhibition, usual class: inhibitors; active = well fitted inhibition curve with a large enough effect;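 also: plate controls were DMSO vehicle for no effect and reference drug for full effect; nearly all actives have a fitted effect of over 65% in size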
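Infected erythrocytes (Dd2, 0.3% parasitemia, 2.5% hematocrit final) are added to compound in RPMI-1640/Albumax II medium, grown 72 h at 37C in low oxygen, then lysed with saponin/Triton-X containing SYBR Green and read by fluorescence.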
An asterisk follows results filed as active; i = inactive; [ ] = dose if it differs, or a comment. Many of the other results were omitted from the sample, so hits are more common in it than they were. Potency is read from the fitted curve at half-maximal effect.

SMILES	Pf Dd2 growth
CCc1noc([C@@H]2CC(F)(F)CN2C(=O)COc2ccc(F)cc2)n1	12%
O=C(NCc1nncn1CCc1ccccc1)C1CC2(CCNCC2)CN1 (centres undefined)	-4%
CCN1c2cc(C(=O)Nc3ccc(C)cc3)ccc2C(=O)N2CCCCCC21 (centres undefined)	i
O=C(C[C@@H]1CCNC[C@@H]1Cc1cc(-c2ccccc2)on1)NC1CC1	11%[44.1 µM]
CCc1ccccc1S(=O)(=O)N1CCN(C2CCN(CCC(C)C)C2=O)CC1 (centres undefined)	10µM*
CCCN1CCC2(CCN([S+](=O)([O-])c3cccs3)CC2)Oc2ccccc21	11µM*
CC(C)(C)OC(=O)N1CCC(c2c(C(=O)N3CCCCC3)cnn2-c2cccc(F)c2)CC1	-5%
CCNC(=O)C1CCN(c2nnc(C)c3c(C)n(-c4ccc(OC)cc4)nc23)CC1	8.9µM*
COc1cccc(S(=O)(=O)N2CCCC(c3nc(CCOCC4CC4)no3)C2)c1 (centres undefined)	-9%
COc1cccc(NC(=O)CSc2nc(-c3ccccc3)nc3c2Cc2cc(Cl)ccc2O3)c1	25%
O=C(CCCCCn1c(=O)[nH]c2ccccc2c1=O)N1CCN(c2cccc(C(F)(F)F)c2)CC1	-11%
CCn1nccc1C(=O)N1C[C@@H](COC)[C@H](c2ccncc2)C1	25%
CC(CCc1ccccc1)NC(=O)Cn1ncc2c3ccccc3n(Cc3ccc(F)cc3)c2c1=O (centres undefined)	9%
Cc1c(CC(=O)NC(C)C2CC2)c2c(n1Cc1ccccc1F)CCCC2=O (centres undefined)	10µM*
CC(=O)N1CCC(C(=O)Nc2nc3c(s2)C[C@]2(C)CC[C@@H]4[C@H](OC(=O)[C@H]4C)[C@H]2[C@@H]3C)CC1	i
CCOc1ccc(NC(=O)c2cn(C)c(=O)c3cc(OC)c(OC)cc23)cc1	21%
CCOC(=O)CC(NC(=O)N1CCC(CN2CCC(C)CC2)CC1)c1ccccc1 (centres undefined)	-4%
CC(=O)N1c2ccc(S(=O)(=O)NCC3CCC(C(=O)Nc4ccc(C)c(C)c4)CC3)cc2CC1C (centres undefined)	-20%
COc1ccc(S(=O)(=O)NCC2CCCN(C(=O)c3ncoc3C)C2)cc1 (centres undefined)	3%
CCOCCCNC(=O)CN1C(=O)COc2ccc(S(=O)(=O)N3CCCC3)cc21	22%
CCN1c2cc(C(=O)NCc3cccc(OC)c3OC)ccc2C(=O)N2CCCCCC21 (centres undefined)	-28%
COc1cc(NC(=O)O[C@@H]2CC[C@]3(C)C(CC[C@@H](O)[C@H]3CC(=O)N3CCCCC3)[C@]2(C)CO)cc(OC)c1OC (some centres undefined)	5µM*
COc1ccc(-c2nnc([C@H]3CCN(Cc4ncc[nH]4)C3)o2)cc1	i
CC1=C[C@@H](CN2CCC(CO)CC2)[C@H](C(C)C)C[C@H]1Cc1nnc(-c2ccc([N+](=O)[O-])cc2)o1	3.5µM*
CCCc1cc(N2CCN(c3ccccc3F)CC2)n2cnnc2n1	3%
SMILES	Pf Dd2 growth
COc1ccc(N2CCN(C(=O)CCc3conc3-c3ccc(F)cc3)CC2)cc1	i
Cc1ccc(NC(=O)c2nnn(Cc3ccccc3)c2N)cc1C	6%
Cc1ccc(NC(=O)Cn2nc3c(cc2=O)CCCCC3)cc1C	-22%
COC(=O)[C@@H](C)NC(=O)[C@H]1CN(C(=O)Nc2ccccc2)CCN1C(=O)c1cccs1	12%
COc1ccc(CCNC(=O)C2CCCN(S(=O)(=O)c3ccc4c(c3)oc(=O)n4C)C2)cc1OC (centres undefined)	i
COc1ccc(OC)c(CN2CCNc3cnc(-c4ccccc4)cc3C2)c1	i
Cc1cc(C)n(-c2nnc(Nc3ccc(C)c(C)c3)c3ccccc23)n1	-22%
CCOc1ccccc1CN1CCC2(CCN(C(C)=O)CC2)Oc2ccccc21	-27%
CCOc1ccccc1C1NC(=O)N(CC(=O)NCc2ccccc2)C2=C1C(=O)OC2 (centres undefined)	i
O=C(C1CC(=O)N(C2CC2)C1)N1CCN(Cc2ccncc2)CC1 (centres undefined)	-4%
O[C@H]1CCCC[C@@H]1NC1CCN(c2nc3ccc(Cl)cc3s2)CC1	4µM*
COCc1nc(C2CCCN(C(=O)c3ccc(C)cc3)C2)no1 (centres undefined)	39%
Cc1cccn2c(=O)c(/C=C(\C#N)c3nc4ccccc4s3)c(Oc3ccc(F)cc3)nc12	3.2µM*
Cc1cc2n(n1)CCC(=O)N2Cc1ccc(C(=O)Nc2ccc(F)cc2F)cc1	i
OC[C@H]1CCN(c2ccnc3c(C(F)(F)F)cccc23)C[C@H]1O	-22%
Cc1nn2c(C)c(C(=O)NCCc3ccccc3)cnc2c1-c1ccccc1	20%
Cc1c(-c2ccccc2)c(=O)oc2c(CN3CCN(C)CC3)c(O)ccc12	4µM*
COCCN1C(=O)c2ccccc2C(C(=O)NCc2ccco2)C12CCCCC2 (centres undefined)	0%
COC(=O)c1ccc(N2C[C@H]3OC(=O)N(Cc4ccccc4OC)[C@H]3C2)nc1	-6%
COc1cccc(CNC(=O)c2ccc(CNS(=O)(=O)c3ccc(C)cc3)cc2)c1	13%
